Ba/F3 V617F tox – reduced viability of JAK2V617F-dependent Ba/F3 cells, primary screen, JAK2V617F inhibitor project, cell-based, Ba/F3 EpoR-JAK2V617F, luminescence. ATP luminescence. inhibition, % at 5.6 µM. 220,000 compounds, 1.1% hits. AID 1446, 2008;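 active = inhibition above the campaign mean plus 3 SD over all tested compounds, cut at about 24% in these data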;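 note: cytokine-independent growth of Ba/F3 cells driven by EpoR plus mutant JAK2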
APP 5UTR inh – inhibitors of APP translation via 5'UTR reporter, primary screen, APP 5'UTR luciferase, SH-SY5Y cells; SH-SY5Y APP 5'UTR-luciferase reporter, luminescence; inhibition, % at 2 µM; 190,000 compounds, 0.82% hits;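 active = inhibition above a set limit, derived from the sample mean plus 3 SD, cut at about 45% in these data; inconclusive = one replicate passes the limit while the other fails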
KLF5 inh – KLF5 expression inhibitors, primary screen, DLD-1 cells, luminescence | DLD-1 KLF5 promoter-luciferase reporter | 290,000 compounds, 0.23% hits | inhibition, % at 5 µM;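 active = inhibition above a per-plate limit of that plate's mean compound inhibition plus 3 SD, cut at about 60% in these data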;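 note: higher means less KLF5 promoter-driven luciferase light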
aSyn UTR inh – MLPCN primary screen, SNCA 5' untranslated region; AID 1813, 2009; 300,000 compounds, 0.82% hits; alpha-synuclein 5'UTR reporter, inhibitor activity; inhibition, % (tested at 7.5 µM); in the data active = inhibition above about 60%; inconclusive = no clear call, values can overlap the other calls;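 note: H4 neuroglioblastoma cells stably carrying SNCA 5'UTR luciferase fusion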
IEC-6 cytotox – cytotoxicity in IEC-6 intestinal epithelial cells, primary screen, cytotoxicity control for KLF5 inhibitor project, cell-based, luminescence; IEC-6 cytotoxicity, luminescence viability; inhibition, % at 5 µM; 290,000 compounds, 0.78% hits; AID 1825, 2009; in the data active = inhibition above about 22%
BaF3 tox – parental Ba/F3 cell viability inhibition, counter-screen for JAK2V617F inhibitor project, murine pro-B, CellTiter-Glo luminescence; CellTiter-Glo ATP luminescence; inhibition, % at 5.6 µM; 220,000 compounds, 1.1% hits;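 active = inhibition above a per-campaign cutoff, the mean inhibition of all tested compounds plus 3 SD, cut at about 27% in these data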
A number is an active result; – = inactive; ? = inconclusive; · = not tested or not shown. Only some compounds are listed: those with a hit (about 2.1% of all), similar ones and a draw of the others.

SMILES | Ba/F3 V617F tox | APP 5UTR inh | KLF5 inh | aSyn UTR inh | IEC-6 cytotox | BaF3 tox
Cc1[nH]nc2nc(SCC(=O)NCCC3=CCCCC3)n(-c3ccc(Br)cc3)c(=N)c12 | · | · | – | 75 | – | ·
COc1cccc(/C=N/n2nnnc2N)c1OCC#N | · | · | · | – | · | ·
COC(=O)c1ccc(Oc2cc(C)nc(SC)n2)cc1 | – | 86 | – | – | – | –
O=C(C/C=N/OCc1c(Cl)cccc1Cl)c1cnc(-c2ccccc2)s1 | – | – | – | – | – | 72.4
C#CC[N+](C)(C)CCCCCCCCC | 82 | – | – | 65 | – | 62
Cc1ccc(NC(=O)CN2C(=O)N/C(=C\c3cccnc3)C2=O)cc1 | – | 53.7 | – | – | – | –
Cc1ccc(OCC(=O)N/N=C\c2cn(Cc3ccccc3)c3ccccc23)cc1C | – | – | – | 76.1 | – | –
CCn1c2c(c(=N)c3c1CCC3)CCC2 | – | – | – | – | – | 28
C#CCn1cc(/C=N/Nc2nc3ccccc3[nH]2)c2ccccc21 | – | – | – | – | 30.8 | –
Nc1nc2c(ncn2C2C[C@H](O)[C@@H](CO)O2)c(=O)[nH]1 (stereo partly specified) | · | · | · | – | · | ·
CC(=O)c1c(C)[nH]c(C(=O)Nc2ccc(C)cn2)c1C | – | – | – | 84.9 | – | –
Cc1ccc(-c2nc(NC(=O)c3nn(C)cc3[N+](=O)[O-])sc2C)cc1 | 77.2 | 95.4 | – | 99.4 | – | 80.9
COc1ccc(CCNC(=O)c2nonc2N)cc1OC | – | – | – | – | – | 69
COc1ccc(NS(=O)(=O)c2cc(NC(=O)c3cnc(C)cn3)ccc2N2CCCC2)cc1 | – | – | – | – | – | –
Cc1ccc(Cl)c(NC(=S)N(CCCN2CCOCC2)Cc2ccco2)c1 | – | – | – | – | – | 36
Cc1c(Cl)c([N+](=O)[O-])nn1Cc1ccc(C(=O)Nc2ccc(Cl)cn2)o1 | – | – | – | – | – | –
Cc1ccccc1OCCn1cnc2c(N)ncnc21 | 56.7 | – | – | – | – | 32.7
CC1=CC(C)C2(COC(c3ccc[n+](C)c3)OC2)C(C)C1 (stereo unspecified) | 64.9 | – | – | · | – | 72.2
COc1ccc(-n2c(C)cc(C(=O)Cn3nnc4ccccc4c3=O)c2C)cc1 | – | – | – | – | – | –
Clc1ccc(-c2c[n+](Cc3ccc(Cl)c(Cl)c3)c3n2CCC3)cc1 | 26 | – | – | · | – | 39
CC(C)NC(=S)NNc1ncnc2sc3c(c12)CC(C)(C)OC3 | · | · | · | – | · | ·
Cc1ccc(CNS(=O)(=O)c2ccc(-c3cnc(C4CC4)o3)cc2)cc1 | · | · | – | – | – | ·
Cc1cccc2c1Sc1ccc(Cl)cc1CC2N1CCNCC1 (stereo unspecified) | · | · | · | 104.2 | · | ·
c1ccc(-c2cn(-c3ccccc3)c3[n+]2CCCS3)cc1 | 68 | · | – | – | – | 63
COC(=O)CS(=O)(=O)c1cc(Br)cc2c1N(C(C)=O)CC2 | – | – | – | – | – | 92.7
SMILES | Ba/F3 V617F tox | APP 5UTR inh | KLF5 inh | aSyn UTR inh | IEC-6 cytotox | BaF3 tox
CCn1c(SCC(=O)Nc2ccccc2)nnc1-c1cccs1 | – | · | – | – | – | –
Cc1nc2ccccc2n1CC(=O)NC(C)C1CC2CCC1C2 (stereo unspecified) | 40 | – | – | – | – | 49
Cc1ccc2c(c1)nnn2C1CCN(S(=O)(=O)c2ccc(C(=O)N3C(C)CCCC3C)cc2)CC1 (stereo unspecified) | 50.8 | – | – | – | – | 57.7
COCc1ccc(C(=O)N2CCCC(N3CCN(c4ccc(F)cc4)CC3)C2)o1 (stereo unspecified) | · | · | – | – | – | ·
Cc1cccc(CNC(=O)C(C)n2nc(C)c3c(C)n(-c4ccccc4)nc3c2=O)c1 (stereo unspecified) | · | · | – | – | – | ·
CN(C)CCCNc1nc(-c2ccccc2)nc2ccccc12 | – | · | – | – | – | –
COc1ccc(NC(=O)Cn2nnc(C(=O)NCc3ccc4c(c3)OCO4)c2N)cc1 | – | – | – | – | – | –
CCN(CC)S(=O)(=O)c1ccc2c(c1)nc(SCn1nnc3ccccc3c1=O)n2CC | – | 91.6 | – | – | – | –
N#Cc1ccsc1NC(=O)c1cccc(-n2cnnn2)c1 | · | · | – | – | – | ·

Assay outcomes from PubChem BioAssay.
